Test [1] is described as follows: NS1 protein of Zika virus - qHTS assay to identify small molecule inhibitors in human HEK 293 cells (AID 1347053). Note: nearly all actives have a fitted effect of over 55% in size. Note: potency is the fitted concentration of half-maximal effect. In outline:
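HEK 293 cells pretreated with compound for 1 h, then infected with ZIKV MR766 (MOI 0.5) for 24 h at 37 C. NS1 detected by TR-FRET with two anti-NS1 antibodies; normalized to uninfected (0%) and infected (100%) wells.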

A short description of test [2]: qHTS of pediatric cancer cell lines to identify multiple opportunities for drug repurposing: Primary screen for TC32 cells (AID 1347089). Note: nearly all actives have a fitted effect of over 60% in size. Note: potency is the fitted concentration of half-maximal effect. In outline:
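Luminescent CellTiter-Glo read-out of metabolically active TC32 cells after 48 h compound exposure. Primary: MIPE 11-point, 0.78 nM–46 µM; NPC 8-point, 0.59 nM–46 µM. Confirmatory: 11-point dilutions.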

Test [3] is described as follows: qHTS of pediatric cancer cell lines to identify multiple opportunities for drug repurposing: Primary screen for DAOY cells (AID 1347090). Note: nearly all actives have a fitted effect of over 55% in size. Note: potency is the fitted concentration of half-maximal effect. In outline:
(§1)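 Eight- or eleven-point concentration series, 48 h treatment at 37 degrees C in growth media; readout CellTiter-Glo luminescence. Potency and efficacy were taken from the concentration-response curves.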

Test [4] is described as follows: qHTS of pediatric cancer cell lines to identify multiple opportunities for drug repurposing: Primary screen for SJ-GBM2 cells (AID 1347091). Note: potency is the fitted concentration of half-maximal effect. In outline:
as §1

A short description of test [5]: qHTS of pediatric cancer cell lines to identify multiple opportunities for drug repurposing: Primary screen for A673 cells (AID 1347092). Note: nearly all actives have a fitted effect of over 45% in size. Note: potency is the fitted concentration of half-maximal effect. In outline:
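A673 cells (500-1,000 cells/well in growth media) were pre-incubated 5 h at 37 degrees C, then exposed to compounds for 48 h. Viability was read as CellTiter-Glo luminescence; concentration-response curves came directly from the primary screen.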

Test [6] can be described thus: qHTS of pediatric cancer cell lines to identify multiple opportunities for drug repurposing: Primary screen for SK-N-MC cells (AID 1347093). Note: potency is the fitted concentration of half-maximal effect. Summed up: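 Metabolically active cells were quantified by ATP-dependent luminescence (CellTiter-Glo, 15 min at room temperature) following 48 h treatment. Cells had been plated at 500-1,000 per well and settled for 5 h beforehand.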

Test [7] can be described thus: qHTS of pediatric cancer cell lines to identify multiple opportunities for drug repurposing: Primary screen for BT-37 cells (AID 1347094). Note: potency is the fitted concentration of half-maximal effect. In outline: (§2)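 Primary screen of approved and investigational compounds on cells in growth media at 37 degrees C, 5% CO2. MIPE set at 11-point and NPC set at 8-point dilutions; viability scored by ATP-based luminescence at 48 hours.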

Test [8] can be described thus: qHTS of pediatric cancer cell lines to identify multiple opportunities for drug repurposing: Primary screen for NB-EBc1 cells (AID 1347095). Note: potency is the fitted concentration of half-maximal effect. Summed up: as §2
Test [9] deals with Tyrosine-protein phosphatase non-receptor type substrate 1 (Homo sapiens) + Leukocyte surface antigen CD47 (Homo sapiens) (UniProt P78324+Q08722). Nature of the test: CD47-SIRPalpha protein protein interaction - HTRF assay qHTS validation (AID 1347058; active = well fitted curve in the direction sought with a large enough effect in the signal ratio, not every such curve was filed as active; the % refers to the signal ratio;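 note: recombinant soluble extracellular CD47 with His tag and biotinylated SIRPalpha domains; series mostly up to about 38 µM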). In outline: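 TR-FRET read (Ch1/Ch2 ratio) of soluble extracellular CD47 and Avi-biotinylated SIRPalpha domains in PBS pH 7.4 with 0.05% IGEPAL; 7-point compound titration. Sequential 30 min room-temperature steps; non-biotinylated SIRPalpha as control inhibitor.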
Tyrosine-protein phosphatase non-receptor type substrate 1 (Homo sapiens) + Leukocyte surface antigen CD47 (Homo sapiens), sequence (P78324 whole entry, looked up, the tested form may be a part): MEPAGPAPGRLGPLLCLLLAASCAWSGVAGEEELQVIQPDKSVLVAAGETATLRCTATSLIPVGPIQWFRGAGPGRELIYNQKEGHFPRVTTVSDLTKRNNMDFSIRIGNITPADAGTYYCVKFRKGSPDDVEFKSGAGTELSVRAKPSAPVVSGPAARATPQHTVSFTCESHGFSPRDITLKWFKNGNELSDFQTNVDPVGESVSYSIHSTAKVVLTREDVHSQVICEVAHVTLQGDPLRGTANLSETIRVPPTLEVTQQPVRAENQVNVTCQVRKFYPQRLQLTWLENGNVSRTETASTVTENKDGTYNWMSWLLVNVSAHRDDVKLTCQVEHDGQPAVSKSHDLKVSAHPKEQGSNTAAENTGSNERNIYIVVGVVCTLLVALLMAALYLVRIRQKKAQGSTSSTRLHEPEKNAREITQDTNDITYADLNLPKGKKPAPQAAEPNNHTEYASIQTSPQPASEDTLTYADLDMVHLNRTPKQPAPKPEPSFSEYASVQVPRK
Tyrosine-protein phosphatase non-receptor type substrate 1 (Homo sapiens) + Leukocyte surface antigen CD47 (Homo sapiens), sequence (Q08722 whole entry, looked up, the tested form may be a part): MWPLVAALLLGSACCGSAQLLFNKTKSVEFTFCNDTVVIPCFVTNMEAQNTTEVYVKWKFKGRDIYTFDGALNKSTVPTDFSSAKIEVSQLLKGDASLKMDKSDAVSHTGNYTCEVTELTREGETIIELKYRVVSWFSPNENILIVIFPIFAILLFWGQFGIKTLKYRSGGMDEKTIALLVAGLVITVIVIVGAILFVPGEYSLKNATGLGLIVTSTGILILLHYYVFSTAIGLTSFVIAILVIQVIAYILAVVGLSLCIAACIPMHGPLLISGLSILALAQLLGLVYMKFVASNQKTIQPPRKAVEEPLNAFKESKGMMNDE

In test [10] the target is Parathyroid hormone/parathyroid hormone-related peptide receptor (Homo sapiens) (UniProt Q03431). In words: qHTS for PTHR1 Agonists: Optimization Screen against the NCGC LOPAC library (AID 1347079).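 Note: GloSensor cAMP luminescence in HEK-293 GP2 cells expressing human PTHR1 with IBMX.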 In outline: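 Agonist readout: GloSensor cAMP luminescence, read after 15 min at room temperature. HEK-293-derived GP2 line carries PTHR1; compounds tested as a titration for 1 hr at 37C in presence of IBMX. M-PTH (1-15) served as control.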
Parathyroid hormone/parathyroid hormone-related peptide receptor (Homo sapiens), sequence (Q03431 whole entry, looked up): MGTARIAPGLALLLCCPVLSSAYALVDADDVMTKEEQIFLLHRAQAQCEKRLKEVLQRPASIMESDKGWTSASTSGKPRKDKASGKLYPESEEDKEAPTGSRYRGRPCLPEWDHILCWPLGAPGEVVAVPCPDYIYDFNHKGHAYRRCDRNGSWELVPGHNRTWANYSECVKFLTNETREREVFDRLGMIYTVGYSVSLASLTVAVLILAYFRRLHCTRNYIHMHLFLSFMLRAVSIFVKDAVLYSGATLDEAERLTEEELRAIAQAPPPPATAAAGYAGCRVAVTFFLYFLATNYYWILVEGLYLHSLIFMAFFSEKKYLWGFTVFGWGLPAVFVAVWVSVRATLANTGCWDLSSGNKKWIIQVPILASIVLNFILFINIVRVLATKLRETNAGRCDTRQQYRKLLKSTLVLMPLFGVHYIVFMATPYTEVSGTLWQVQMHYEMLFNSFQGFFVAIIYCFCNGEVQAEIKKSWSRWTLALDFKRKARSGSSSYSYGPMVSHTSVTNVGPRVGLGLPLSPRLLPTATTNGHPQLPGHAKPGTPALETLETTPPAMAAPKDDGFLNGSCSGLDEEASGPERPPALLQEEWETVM

Structures are written as SMILES. Values joined by “and” are separate entries in the source; they are usually repeats but may differ in a detail not shown here. Equal values may be shown once. Inconclusive results are not listed. Active and inactive are the calls of the source. Unless noted, calls come from the whole dose curve; as a rule, active = well fitted curve in the direction sought with a large enough effect; inconclusive = small, poorly fitted or top-dose-only effect, or another doubt; inactive = no such curve, though single readings can be large; an effect the other way counts as inactive or inconclusive.

`CCc1c2c(nc3ccc(OC(=O)N4CCC(N5CCCCC5)CC4)cc13)-c1cc3c(c(=O)n1C2)COC(=O)[C@]3(O)CC`: the Potency in test [1] was 0.332 µM (active); in test [2], 236 nM (active) and 739 nM (active); in test [3] it was 13.3 µM (active) and 1.48 µM (active); in test [4] it was 1.19 µM (active) and 590 nM (active); in test [5] it was 1.06 µM (active) and 590 nM (active); in test [6], 106 nM (active) and 105 nM (active). The Potency is 389 nM (active) and 544 nM (active) in test [7]; 1.19 µM (active) and 332 nM (active) in test [8].
For the compound `COc1c(N2CCNC(C)C2)c(F)cc2c(=O)c(C(=O)O)cn(C3CC3)c12` (stereo unspecified), the Potency entry in [1], in [2], in test [3], in [4], in [5] and in test [6] was “inactive” each time. Moreover, the Potency result in [7] and in test [8] was “inactive” in each case.
Consider `OCc1ccc(-c2nn(Cc3ccccc3)c3ccccc23)o1`, for which the Potency entry in [1], in test [2], in test [3], in test [7] and in test [8] was “inactive” each time. The result in test [9] and in test [10] was inactive.
On to `Cn1nnc2c(C(N)=O)ncn2c1=O`, for which the Potency entry in [1], in [2], in test [3], in [4], in test [5] and in test [6] was “inactive” each time. Besides, the Potency entry in [7] is “inactive”.
Turning to `CCN(CC)CC#CCOC(=O)C(O)(c1ccccc1)C1CCCCC1` (stereo unspecified), the Potency result in [1], in [2], in test [3], in test [5], in test [7] and in test [8] was “inactive” each time. The call in test [10] was inactive.
On to `CC1CC2C3CCC4=CC(=O)C=C[C@]4(C)[C@@]3(F)[C@@H](O)C[C@]2(C)[C@@]1(O)C(=O)CO` (stereo partly specified), for which the Potency entry in test [1], in [2], in [3], in test [4], in test [7] and in test [8] was “inactive” each time. Moreover, the result in [9] and in test [10] was inactive. In addition, in test [6], the Potency is 13.2 µM (active).
As to `N[C@@H](Cc1ccc(O)c(O)c1)C(=O)O`, the Potency entry in [1], in test [2], in test [3], in [4], in [7] and in test [8] was “inactive” throughout. Further, the outcome in test [9] and in test [10] was inactive. For the same compound, the Potency in [6] was 18.7 µM (active).
On to `Nc1[nH]c(=O)ncc1F`, for which the Potency result in test [1], in [2], in [3], in [4] and in test [5] was “inactive” throughout.
With `CCN(CC)CCn1c(=O)c(Cc2ccc(OC)cc2)nc2ccccc21`, the Potency entry in test [1], in [2], in test [3], in test [4], in [5] and in [6] was “inactive” each time. In addition, the Potency entry in test [7] and in test [8] was “inactive” in each case. In addition, the call in test [10] was inactive.
For `NCCCC(O)(P(=O)(O)O)P(=O)(O)O`, the Potency entry in test [1], in [2], in [3], in test [4], in test [5] and in [6] was “inactive” each time. The Potency entry in [7] and in test [8] was “inactive” each time.
Regarding `CC(=O)[C@H]1CC[C@H]2[C@@H]3CCC4=CC(=O)CC[C@]4(C)[C@H]3CC[C@]12C`, the Potency entry in test [1], in test [2] and in test [8] was “inactive” throughout. The outcome in test [9] and in test [10] was inactive. The Potency in test [5] is 1.18 µM (active).
With `CCOC(=O)c1ccc(C#Cc2ccc3c(c2)C(C)(C)CCS3)nc1`, the Potency result in test [1], in [2], in test [3], in [4], in test [7] and in [8] was “inactive” each time. Besides, the figures for the Potency in test [5] and in test [6] were 23.5 µM (active) and 18.7 µM (active), respectively.
For the compound `O=C(O)C1CCCN(CCC=C(c2ccccc2)c2ccccc2)C1` (stereo unspecified), the Potency entry in [1], in [2], in [3], in test [4], in [7] and in test [8] was “inactive” each time. In addition, the outcome in test [9] and in [10] was inactive.
As for `CCN(C)C(=O)Oc1cccc([C@H](C)N(C)C)c1`, the Potency entry in test [1], in test [2], in [3], in [4], in [5] and in test [6] was “inactive” in each case. For the same compound, the Potency result in test [7] and in test [8] was “inactive” in each case.
Consider `NC(=O)c1ccc2[nH]ccc2c1`, for which the Potency result in [1], in [2], in test [3], in test [4], in [5] and in test [6] was “inactive” each time. Moreover, the Potency result in [7] and in test [8] was “inactive” each time. The result in [9] and in test [10] was inactive.
Take `CCOC(=O)[C@H](CCc1ccccc1)N[C@H]1CCc2ccccc2N(CC(=O)O)C1=O`: the Potency result in test [1] and in [2] was “inactive” throughout.
As for `CCOCC(O)COc1ccc(NC(=O)CC[S+](C)C)cc1` (stereo unspecified), the Potency entry in test [1], in [2], in [3], in [4], in [5] and in [6] was “inactive” each time. The Potency entry in [7] and in test [8] was “inactive” in each case.
`COc1nc(N)nc2c1ncn2[C@@H]1O[C@H](CO)[C@@H](O)[C@@H]1O`: the Potency entry in test [1], in test [2], in [3], in [4], in test [5] and in [6] was “inactive” throughout. Further, the Potency result in test [7] and in [8] was “inactive” in each case.
With `CC[C@H](C)C(=O)O[C@H]1C[C@@H](C)C=C2C=C[C@H](C)[C@H](CC[C@@H]3C[C@@H](O)CC(=O)O3)[C@H]21`, the Potency entry in test [1] and in test [2] was “inactive” throughout. The Potency in test [3] was 8.41 µM (active) and 9.35 µM (active); in test [4], 9.44 µM (active) and 13.2 µM (active).
Take `CO[C@@H]1[C@@H](OC(N)=O)[C@@H](O)[C@H](Oc2ccc3c(O)c(NC(=O)c4ccc(O)c(CC=C(C)C)c4)c(=O)oc3c2C)OC1(C)C`: the Potency entry in test [1], in test [2], in test [3], in test [4], in [5] and in test [6] was “inactive” throughout. Besides, in test [7], the Potency entry was “inactive”.
In the case of `CCOC(=O)[C@H](CCc1ccccc1)N[C@H]1CS[C@H](c2cccs2)CN(CC(=O)O)C1=O`, the Potency entry in test [1] and in [2] was “inactive” in each case.
With `CC(=O)[C@H]1CC[C@H]2[C@@H]3CC=C4C[C@@H](O)CC[C@]4(C)[C@H]3CC[C@]12C`, the Potency entry in test [1], in test [2], in test [3], in [4], in test [5] and in test [6] was “inactive” throughout. In addition, the Potency result in [7] and in [8] was “inactive” each time.

(Values after PubChem BioAssay (NCATS).)
